Where a name gives a salt, the structure may show the parent alone.
Test system: Klebsiella aerogenes DSM 30053
Test: fold change of Putrescine concentration vs plate DMSO controls (fold change (ratio)); higher = more amine produced, active = hit call of the paper (significant change in both replicates, either direction)
Details: incubation time: 27 h, anaerobic, 37 °C;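 for the amine columns active = adjusted P below 0.05 in both replicates with a change the same way and a mean fold change under 0.8 or over 1.25; inactive = the rest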
Procedure, shortened: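 Amine values are fold changes relative to DMSO-only wells on the same plate. They derive from 27 h, 37 °C anaerobic mGAM cultures of four gut bacterial strains in 80 µL wells, dosed at 20 µM final, or 50 µM final for sweeteners. Extraction of the whole culture, LC–triple-quadrupole MS in dynamic MRM mode, external calibration curves and within-batch drift correction were used, with 2 biological replicates averaged.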

Fold change of Putrescine concentration, inactive:
CC(C)(C)NC[C@H](O)c1ccc(O)c(CO)c1 [Levalbuterol hydrochloride] (20 µM) 0.996
C[N+]1(CCCCC[N+]2(C)CCCC2)CCCC1 [Pentolinium bitartrate] (20 µM) 1.01
O=C1c2cccc(O)c2C(=O)c2c(O)cccc21 [Danthron] (20 µM) 0.975
O=C(N/N=C/c1ccc([N+](=O)[O-])o1)c1ccc(O)cc1 [Nifuroxazide] (20 µM) 0.954
COC(=O)Nc1nc2cc(Sc3ccccc3)ccc2[nH]1 [Fenbendazole] (20 µM) 1.03
CN(C)CCOC(c1ccccc1)c1ccccc1.Cn1c(=O)c2[nH]c(Cl)nc2n(C)c1=O [Dimenhydrinate] (20 µM) 1.01
CCc1ccc(C(=O)C(C)CN2CCCCC2)cc1 (centres undefined) [Eperisone Hydrochloride] (20 µM) 0.98
CC12CC3CC(C)(C1)CC(N)(C3)C2 [Memantine hydrochloride] (20 µM) 0.984
COc1ccc2[nH]cc(CCNC(C)=O)c2c1 [Melatonin] (20 µM) 0.999
CCC(=O)O[C@]1(C(=O)CCl)[C@@H](C)C[C@H]2[C@@H]3CCC4=CC(=O)C=C[C@]4(C)[C@@]3(F)[C@@H](O)C[C@@]21C [Clobetasol propionate] (20 µM) 1.02
CC[C@@H](CO)NCCN[C@@H](CC)CO [Ethambutol dihydrochloride] (20 µM) 0.987
CC(=O)CC(c1ccc([N+](=O)[O-])cc1)c1c(O)c2ccccc2oc1=O (centres undefined) [Acenocoumarol] (20 µM) 0.989
CCOC1O[C@H]([C@@H](COCc2ccccc2)OCc2ccccc2)[C@H](OCc2ccccc2)[C@H]1O (some centres undefined) [Tribenoside] (20 µM) 1.03
COc1ccc(C[C@@H]2c3cc(OC)c(OC)cc3CC[N@+]2(C)CCC(=O)OCCCCCOC(=O)CC[N@@+]2(C)CCc3cc(OC)c(OC)cc3[C@H]2Cc2ccc(OC)c(OC)c2)cc1OC [Cisatracurium besylate] (20 µM) 0.929
O=C1CN2Cc3c(ccc(Cl)c3Cl)N=C2N1 [Anagrelide] (20 µM) 0.986
Cc1c(C)c2c(c(C)c1O)CCC(C)(C(=O)O)O2 (centres undefined) [Trolox] (20 µM) 1.04
COc1cc(C(=O)NCc2ccc(OCCN(C)C)cc2)cc(OC)c1OC [Trimethobenzamide hydrochloride] (20 µM) 0.835
CC=CC(=O)N(CC)c1ccccc1C [Crotamiton] (20 µM) 1.01
CCOC(=O)C1=C(C)NC(C)=C(C(=O)OCC)C1c1ccccc1/C=C/C(=O)OC(C)(C)C [Lacidipine] (20 µM) 1.03
CCOC(=O)CC(=O)N1CCSC1COc1ccccc1OC (centres undefined) [Moguisteine] (20 µM) 1.01
CC(=O)OCC(=O)NCCCOc1cccc(CN2CCCCC2)c1 [Roxatidine acetate hydrochloride] (20 µM) 1.01
Clc1ccc(C(Cn2ccnc2)OCc2csc3c(Cl)cccc23)c(Cl)c1 (centres undefined) [Sertaconazole nitrate] (20 µM) 0.954
CC[N+](C)(CC)CCOC(=O)C1c2ccccc2Oc2ccccc21 [Methantheline bromide] (20 µM) 1.01
CN1[C@@H]2CC[C@H]1C[C@@H](OC(c1ccccc1)c1ccccc1)C2 [Benztropine mesylate] (20 µM) 1.03
Nc1c(Br)cc(Br)cc1CN[C@H]1CC[C@H](O)CC1 [Ambroxol hydrochloride] (20 µM) 1
COCCCC/C(=N\OCCN)c1ccc(C(F)(F)F)cc1 [Fluvoxamine maleate] (20 µM) 0.987
Clc1ccc(COC(Cn2ccnc2)c2ccc(Cl)cc2Cl)c(Cl)c1 (centres undefined) [Miconazole] (20 µM) 0.99
CCCCCCCCCCCCCCCC[N+](C)(C)CCN(Cc1ccc(OC)cc1)c1ncccn1 [Thonzonium bromide] (20 µM) 1
CCCN(CCC)C(=O)C(CCC(=O)O)NC(=O)c1ccccc1 (centres undefined) [Proglumide] (20 µM) 0.919
CN(C)CCC(c1ccc(Br)cc1)c1ccccn1 (centres undefined) [Brompheniramine maleate] (20 µM) 0.943
c1coc(CNc2ncnc3[nH]cnc23)c1 [Kinetin] (20 µM) 1.01
C#C[C@]1(O)CC[C@H]2[C@@H]3CCC4=CC(=O)CC[C@@H]4[C@H]3CC[C@@]21C [Norethindrone] (20 µM) 1.03
Oc1ncnc2[nH]ncc12 [Allopurinol] (20 µM) 1
COc1ccc(CN(CCN(C)C)c2ccccn2)cc1 [Pyrilamine maleate] (20 µM) 1.07
CC(C)(C#N)c1cc(Cn2cncn2)cc(C(C)(C)C#N)c1 [Anastrozole] (20 µM) 0.954
COC1=CC(=O)C[C@@H](C)[C@]12Oc1c(Cl)c(OC)cc(OC)c1C2=O [Griseofulvin] (20 µM) 0.989
CC(C)(C)NCC(O)COc1cccc2c1CC(O)C(O)C2 (centres undefined) [Nadolol] (20 µM) 0.988
CC1=C(CC(=O)O)c2cc(F)ccc2/C1=C\c1ccc([S+](C)[O-])cc1 (centres undefined) [Sulindac] (20 µM) 0.951
O=C1NCN(c2ccccc2)C12CCN(CCCC(c1ccc(F)cc1)c1ccc(F)cc1)CC2 [Fluspirilene] (20 µM) 0.994

From the supplement of paper PMC12494721
